Experimental findings from ChEMBL document CHEMBL3988442, “University of Dundee, Small-Polar-MMV Screening Library” (2021) are described below.

SMILES strings stand for the structures. Out of some 85,000 compounds screened, about 440 (0.52%) showed an effect of 50% or more. What follows is part of a selection rich in strong results, with near analogues and random picks from the rest.

The test in a line: In vitro enzyme assay to detect hydrolysis of chlorophenol red-beta-D-[…] directly proportional to the number of Toxoplasma stably expressing beta-galactosidase. The class given is functional, organism-based, Toxoplasma gondii. Details: scale not given: in the data most compounds retested in dose-response had high values.

For `COc1ncccc1-c1csc(NCCSC)n1`, the “Percent Effect” value (50 µM) worked out at 98.47%. Still for that read-out and setting: with `Cc1nc(CC(=O)N[C@H]2CC[C@H]2N)cs1` the figure was 7.419%. Consider `O=C1CNCN1Cc1ccccc1`, for which, where the note is “50 µM”, the “Percent Effect” value is on record as 2.533%.

With `COCCC1CN(C(=O)c2ccc(C)c(F)c2)CCO1` (centres undefined), the “Percent Effect” value (50 µM) was -2.005%. The same measure, in the same setting: with `CN(C)C(=O)c1ccc2ncnc(N3CCCC3)c2c1` the figure was -3.186%; with `CC(C)NC(=O)CCN1CCC(CN2CCCC2)CC1`, 15.46%; with `CCc1noc(CC)c1CNC(=O)Nc1ncnn1C`, 67.97%. Same read-out and setting: under `CC1CCCCN1C(=O)NCCNC(=O)c1ccn[nH]1` (centres undefined) stands -2.19%; under `OCCNCCNCc1ccc(-c2ccccc2Cl)o1`, 33.01%; under `Cc1noc(CN(C)Cc2cncn2C(C)C)n1`, -12.13%. Still for that read-out and setting: with `CS(=O)(=O)NCc1ccc(CN2CCCC2=O)cc1` the figure was 69.78%.

Take `Cc1noc(C)c1CNC(=O)c1csc(S(N)(=O)=O)c1`: the “Percent Effect” value (50 µM) was -3.715%. Consider `NCCCc1nc(-c2ccncc2)cs1`, for which the “Percent Effect” value (50 µM) was -3.15%. The same measure, in the same setting: with `CC(C)(CNC(=O)c1c[nH]nn1)c1cccc(F)c1` the figure was -9.623%; with `Cc1ccc(F)cc1C(=O)NC1CCCNC1` (centres undefined), 83.09%; with `OCCNCCNCc1ccc(-c2ccccc2)o1`, 1.266%. On the same count and under the same terms, under `CC(CCNC(=O)CCc1cccnc1)n1ccnc1` (centres undefined) stands -1.131%; under `N#CC1(NC(=O)C(O)Cc2ccccc2Cl)CCC1` (centres undefined), -6.44%; under `CCNC(=O)C1CN(C(=O)C(O)c2ccc(Br)cc2)C1` (centres undefined), -1.346%.

`Cc1noc(C)c1C(=O)NC1CCN(CC2CC2)CC1`: the “Percent Effect” value (50 µM) was -0.3877%. On the same count and under the same terms, with `CCN1C[C@H](NC(=O)c2snnc2C(C)C)[C@@H](OC)C1` the figure was 82.91%.

As to `O=C(Cc1ccccc1)NCc1ccncc1`, for the setting “50 µM”, the “Percent Effect” value amounted to 2.374%. For `C[C@@H]1CNC[C@H]1C(N)=O`, the “Percent Effect” value (50 µM) is -3.858%. The same measure, in the same setting: with `Cc1cc(Br)oc1C(=O)NCCOC(N)=O` the figure was -2.351%; with `C1CC(C2CCOC2)CCN1` (centres undefined), 0.8119%; with `Cc1ccccc1CC(=O)NCC(F)(F)F`, -13.95%. In the case of `Cc1noc(NC(=O)c2ccc(F)cc2)n1`, the “Percent Effect” value (10 µM) amounted to -4.949%. On the same count and under the same terms, under `O=C(NCCSC1CCCC1)c1cnccn1` stands 0.9702%; under `COc1c(C(=O)NCC2CCCO2)nnn1Cc1ccccc1` (centres undefined), 62.42%. For `O=C(C(O)c1ccccc1)N(CCO)Cc1ccsc1` (centres undefined), the “Percent Effect” value (50 µM) worked out at 11.77%.

Consider `O=C(NCCc1nnc[nH]1)C1SCCc2ccccc21` (centres undefined), for which, where the note is “50 µM”, the “Percent Effect” value amounted to -20.61%. Turning to `Cc1ccc([C@]2(O)CC[C@H]3CN(Cc4ccc(Cl)cc4Cl)C[C@H]32)nc1`, the “Percent Effect” value (10 µM) worked out at 8.934%.

On to `Cc1cc(=O)n2c3c(cc(S(=O)(=O)NC4CC4)cc13)CCC2`, for which, under “10 µM”, the “Percent Effect” value is recorded as 88.28%. With `CSCCC(=O)NC(C1CCNCC1)[C@H]1C[C@H](O)C1` (some centres undefined), where the note is “50 µM”, the “Percent Effect” value was 2.303%.

Consider `CCOCCSc1nnnn1CC1CCCO1` (centres undefined), for which the “Percent Effect” value (50 µM) is 4.057%. Regarding `Cc1n[nH]cc1CNCc1nccs1`, the “Percent Effect” value (50 µM) is recorded as -5.718%. As to `CN(C)Cc1nnc(-c2ccccc2)o1`, the “Percent Effect” value (50 µM) was 4.493%. The same measure, in the same setting: with `CC(=O)c1c(C)cccc1NCC(=O)N(C)C` the figure was -19.59%; with `O=C(CN1CCn2ccnc2C1)Nc1ccc(Cl)cn1`, -8.564%; with `Cn1c(C(C)(C)N)nc2ccccc21`, 4.322%. On the same count and under the same terms, under `CCc1nsc(N2CC(CO)C2)n1` stands 7.559%. On to `Clc1ccccc1C1(c2ccnc(-c3ccncc3)n2)CCNCC1`, for which the “Percent Effect” value (10 µM) was 16.95%. Same read-out and setting: under `C[C@@H]1CN(C2CCN(c3ccccc3F)CC2)CC[C@]1(C)O` stands 72.85%; under `COC[C@@H]1CCC[C@]12CN(Cc1ccco1)CCO2.O=C(O)C(F)(F)F`, -8.533%; under `COCC1CN(Cc2ccc(C)s2)Cc2nnn(C)c21.O=C(O)C(F)(F)F` (centres undefined), 3.713%. Turning to `CNc1ncc2c(n1)CN(C1CCCC1)C2=O`, where the note is “10 µM”, the “Percent Effect” value is recorded as 52.32%. Same read-out and setting: with `Cc1cn2c(n1)C(CNCC1=Cc3ccccc3OC1)CCC2` (centres undefined) the figure was -4.432%. As to `CCC(C)CS(=O)(=O)Nc1ccc(F)c(C(N)=O)c1` (centres undefined), where the note is “50 µM”, the “Percent Effect” value is reported as 12.83%. The same measure, in the same setting: under `CNC1CCN(Cc2ncc(C)c(OC)c2C)CC1` stands 36.04%; under `CSc1cccc(F)c1CN`, 2.771%. Still for that read-out and setting: with `CC(C)CCC(=O)N1CCNCC1` the figure was -1.153%; with `NC(=O)CC1CCCCN1c1ccc(C(F)(F)F)cn1` (centres undefined), -10.18%; with `NCc1cccc(-c2ccccn2)n1`, 73.75%. With `CN(C)C(=O)CNC(CC(F)(F)F)c1ccc(Cl)cc1` (centres undefined), the “Percent Effect” value (10 µM) is given as 0.885%.

For `Cc1nn(C)c2c(NCCCn3cccn3)nc(C(C)C)nc12`, the “Percent Effect” value (10 µM) is listed as 10.17%. The same measure, in the same setting: with `O=C(COc1ccc2c(c1)CCC2)NCc1ccco1` the figure was 52.59%. On to `Cc1cccc(C)c1OCC(=O)N1CCOCC1c1ncon1` (centres undefined), for which the “Percent Effect” value (10 µM) turned out to be 56.8%. Same read-out and setting: under `CCc1nnc(Nc2cc(C)nc(C3CCN(c4ncccn4)C3)n2)s1` (centres undefined) stands 8.527%; under `CCCNCc1ccc(OCc2ccc3c(c2)OCCO3)cc1.Cl`, 26.87%.
